An excerpt weighted towards active compounds, which were near 9.9% of everything screened.
KB-V1 cytotox = kills drug-selected multidrug resistant KB-V1 cells. KB-V1 MDR cells viability, CellTiter-Glo, 72 h. 400,000 compounds, 3.4% hits. Potency, µM (doses to about 46.1 µM), most hits filed as cytotoxic; note: nearly all actives have a fitted effect of over 60% in size
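Following 72 h at 37 degrees C with compound, KB-V1 cell viability was read by CellTiter-Glo luminescence, medium being phenol-red-free DMEM plus 10% FBS; concentration-response parameters came from normalized, curve-fitted qHTS data.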
KB-3-1 cytotox = kills parental KB-3-1 adenocarcinoma cells; 400,000 compounds, 1.4% hits; AID 1347075; Potency, µM (top dose mostly 46.1 µM), usual class: cytotoxic; KB-3-1 viability, CellTiter-Glo ATP luminescence, 72 h; note: nearly all actives have a fitted effect of over 60% in size
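Here the drug-naive KB-3-1 line serves as comparator for MDR sub-line selectivity; cells received compound titrations, 72 h at 37 °C, then CellTiter-Glo readout.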
IL-1B inflam inh = blocks inflammasome-driven IL-1 beta release; THP-1 LPS/ATP IL-1B secretion, AlphaLISA, 16 h; hits give low values; activity change, % at 57.5 µM; 360,000 compounds, 4.7% hits; in the data active = activity change below about -50%; inconclusive = mostly about -30% to -49%
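Secreted IL-1B measured by AlphaLISA bead assay after 16 h compound exposure of THP-1 cells; compounds (final up to 57.5 uM) added 1 h before LPS (250 ng/mL) and ATP (1.25 mM) stimulation; lower signal means less secretion.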
SW480 rereplic = induces DNA re-replication in SW480 colon adenocarcinoma cells | AID 624297 | 340,000 compounds, 1.8% hits | Potency, µM (top dose mostly 46.1 µM), most hits filed as activators | SW480 DNA re-replication, Hoechst DNA content imaging, 48 h; note: nearly all actives have a fitted effect of over 55% in size
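Per well, 250 cells were exposed to pinned compound for 48 hr. Nuclear DNA was visualised with Hoechst (40 min, 37 C) and total object intensity recorded by fluorescence scanning.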
MCF10A rereplic = inducers of DNA re-replication in MCF 10A breast cells; MCF 10A DNA re-replication, Hoechst nuclear intensity, 48 h; Potency, µM (highest dose often 46.1 µM), actives largely listed as activators; 350,000 compounds, 2.9% hits; AID 624296; note: nearly all actives have a fitted effect of over 50% in size
A number is an active result; i = inactive; ? = inconclusive; nt = not tested or not shown; ! = not active in a repeat. Unless noted, calls come from the whole dose curve; as a rule, active = well fitted curve in the direction sought with a large enough effect; inconclusive = small, poorly fitted or top-dose-only effect, or another doubt; inactive = no such curve, though single readings can be large; an effect the other way counts as inactive or inconclusive.

SMILES	KB-V1 cytotox	KB-3-1 cytotox	IL-1B inflam inh	SW480 rereplic	MCF10A rereplic
FC(F)(F)c1ccc2c(c1)ncn2C1CCN(Cc2nnnn2C2CCCCC2)CC1	7.3µM	?	?	i	i
O=C1c2ccccc2C(=O)C1C(=O)C(c1ccccc1)c1ccccc1	nt	nt	nt	?	24µM
CSCCC(c1nnnn1C1CCCC1)N1CCC(n2c(=O)[nH]c3ccccc32)CC1 (stereo not given)	23µM	i	i	nt	nt
CC12CCC(O)CC1CCC1C2CCC2(C)C(C3=CC(=O)OC3)C(O)CC12O (stereo not given)	4.1µM	?	-74	23µM	2.1µM
CCOC(=O)C1(c2ccccc2)CCN(CCC(=O)Nc2cccc(Br)c2)CC1	?	?	-101	i	?
COC1/C=C/C=C(\C)Cc2cc(O)c(Cl)c(c2)N(C)C(=O)CC(OC(=O)C(C)C)C2(C)OC2C(C)C2CC1(O)NC(=O)O2 (stereo not given)	0.73µM	?	i	?	?
COC1CC2C=C(C)C=CC=CC(=O)NC(c3ccccc3)CC=CCCC(O)CC(=O)C2=C1O (stereo not given)	5.8µM	5.8µM	-113	nt	nt
C[C@]12CCC3[C@@H](CCC4=CC(=O)CC[C@@]43C=O)C1CCC2=O (stereo not given in full)	i	i	i	i	i
Cc1cccc(OP(=O)(Nc2ccc(F)cc2)Oc2cccc(C)c2)c1	?	?	-72	?	?
COC(=O)C1=C(c2ccc(Cl)c(C(F)(F)F)c2)C[C@@H]2CC[C@H]1N2C	i	i	i	i	i
CCOC(=O)C1(c2ccccc2)CCN(CCC(=O)Nc2ccc(OC)cc2)CC1	i	i	i	nt	nt
Cc1cc(N2CCOCC2)ccc1/C=C1\C(=O)NC(=O)N(c2ccccc2)C1=O	i	i	i	i	i
C=CCN1C(=O)NC(=O)/C(=C/C=C/c2ccccc2)C1=O	i	i	?	?	?
CN1C[C@H](CNC(=O)OCc2ccccc2)C[C@@H]2c3cccc4c3c(cn4C)C[C@H]21	i	i	?	23µM	23µM
FC(F)(F)c1cccc(C2NCc3ccccc3-n3cccc32)c1 (stereo not given)	i	i	-88	i	?
CC(=O)Nc1ccccc1C(=O)OCc1cccc(F)c1	i	i	i	i	i
N#Cc1ccccc1Cn1cc(C(=O)c2cccs2)c2ccccc21	?	i	i	i	i
O=C1NC(=O)C(=Cc2ccc(Sc3ccccc3)o2)C(=O)N1	?	i	-99.6	?	?
CCOC(=O)c1c(C=O)c2ccccc2n1Cc1ccccc1	20.6µM	?	i	?	?
Oc1c(Br)cc(Br)cc1Br	i	i	i	i	?
CC(C)(COC(=O)C(c1ccccc1)c1ccccc1)CN1CCOCC1	i	i	i	i	?
O=C1NC(=O)C(=Cc2cn(CCOc3ccc4c(c3)OCO4)c3ccccc23)C(=O)N1	?	21µM	i	?	?
Cc1ccc(S(=O)(=O)c2nc(-c3ccccc3Cl)oc2N(C)C2CCN(C)CC2)cc1	i	i	i	?	?
CCCC1=Nc2cc(C(=O)NCCCN(CC)CC)ccc2Sc2ccccc21	i	?	nt	nt	nt
O=C(Nc1ccc2c(c1)OCCO2)c1cccn(Cc2cccc(F)c2)c1=O	i	i	nt	nt	nt
SMILES	KB-V1 cytotox	KB-3-1 cytotox	IL-1B inflam inh	SW480 rereplic	MCF10A rereplic
CCOC(=O)c1cnc(SCc2ccc(Cl)c(Cl)c2)nc1N1CC1	8.2µM	i	i	4.1µM	13µM
CN1C(=O)C(=Cc2ccc(Sc3ccccc3)o2)C(=O)N(C)C1=O	i	i	i	i	i
CN1CC=C(/C=C/c2ccc(-c3ccccc3)cc2)CC1	i	i	?	i	16µM
c1ccc(C2(N3CCCC3)CCCCC2)cc1	nt	nt	nt	i	i
CC1CCC(C(C)C)C(OC(=O)Cn2c(COc3ccccc3)[n+](C)c3ccccc32)C1 (stereo not given)	i	23.1µM	-105.4	i	?
N#CC(C#N)=C(C#N)c1ccc(Nc2ccccc2)cc1	?	i	-90	?	?
O=C1NC(=O)C(=Cc2c(Cl)cccc2Cl)C(=O)N1	i	?	-58	?	?
O=C1/C(=C/c2cccc([N+](=O)[O-])c2)N2CCC1CC2	i	i	-68	i	i
CCOC(=O)[C@]12Cc3ccccc3[C@H]1N(C(C)C)C(=O)c1ccccc12	i	21µM	-116	nt	nt
C[C@]12CCC3C(CC[C@H]4C[C@@H](O)CC[C@]34C)C1CC[C@@H]2OC(=O)[C@H](N)CCCCN (stereo not given in full)	i	i	-72	?	?
